In PubChem BioAssay (EPA / NIEHS):
Inconclusive results are not listed. Active and inactive are the calls of the source. Rule for the calls, unless noted: active = hit-call score of the fitted dose curve at least 0.9, where 1 is the maximum; inactive = score below 0.9.

What was measured:
[1] = target: Oxysterols receptor LXR-alpha (Homo sapiens) (UniProt Q13133); assay: ATG_LXRa_TRANS: Attagene TRANS-FACTORIAL HepG2 Assay for human Liver X Receptor alpha (LXRa) (AID 2282980; active = hit-call score of the fitted dose curve at least 0.9, where 1 is the maximum); details: HepG2 Attagene TRANS reporter, LXRa transactivation
Sequence of Oxysterols receptor LXR-alpha (Homo sapiens) (Q13133 whole entry, looked up, the tested form may be a part): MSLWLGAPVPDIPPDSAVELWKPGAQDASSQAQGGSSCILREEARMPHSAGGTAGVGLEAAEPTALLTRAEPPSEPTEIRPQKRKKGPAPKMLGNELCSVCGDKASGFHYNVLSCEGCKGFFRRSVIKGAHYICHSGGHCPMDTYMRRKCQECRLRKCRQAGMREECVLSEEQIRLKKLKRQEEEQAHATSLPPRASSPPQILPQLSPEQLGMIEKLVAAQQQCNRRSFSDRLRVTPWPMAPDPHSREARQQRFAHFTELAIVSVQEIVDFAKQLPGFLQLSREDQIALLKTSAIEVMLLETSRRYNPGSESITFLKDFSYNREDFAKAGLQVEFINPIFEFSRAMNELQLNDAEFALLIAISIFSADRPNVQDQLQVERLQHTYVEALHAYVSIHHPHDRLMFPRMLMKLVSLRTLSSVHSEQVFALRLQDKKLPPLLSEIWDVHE
Procedure, shortened: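 Chemical-induced reporter mRNA measured by RT-PCR with fluorescent labelling and capillary electrophoresis after 24 h dosing of transiently transfected HepG2 cells expressing exogenous NR-Gal4 chimeras; increases scored against DMSO baseline.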

[2] = ATG_M_06_TRANS: Attagene TRANS-FACTORIAL HepG2 Assay for M06 Transcription Factor (Internal Marker) (AID 2282983; active = hit-call score of the fitted dose curve at least 0.9, where 1 is the maximum); details: HepG2 Attagene TRANS M06 internal marker reporter
Procedure, shortened: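 Background-control reporter readout: after 24 h chemical exposure of transiently transfected HepG2 (GAL4-UAS reporter units), mRNA quantified by RT-PCR with fluorescent labeling and capillary electrophoresis. Gain-of-signal fitting against DMSO baseline.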

[3] = target: Transcriptional activator Myb (Homo sapiens) (UniProt P10242); assay: ATG_Myb_CIS: Attagene CIS-FACTORIAL HepG2 Assay for human Myeloblastosis (Myb) Proto-Oncogene Transcription Factor (AID 2282986); details: HepG2 Attagene CIS-FACTORIAL Myb reporter transcription; actives raise or lower the signal
Sequence of Transcriptional activator Myb (Homo sapiens) (P10242 whole entry, looked up): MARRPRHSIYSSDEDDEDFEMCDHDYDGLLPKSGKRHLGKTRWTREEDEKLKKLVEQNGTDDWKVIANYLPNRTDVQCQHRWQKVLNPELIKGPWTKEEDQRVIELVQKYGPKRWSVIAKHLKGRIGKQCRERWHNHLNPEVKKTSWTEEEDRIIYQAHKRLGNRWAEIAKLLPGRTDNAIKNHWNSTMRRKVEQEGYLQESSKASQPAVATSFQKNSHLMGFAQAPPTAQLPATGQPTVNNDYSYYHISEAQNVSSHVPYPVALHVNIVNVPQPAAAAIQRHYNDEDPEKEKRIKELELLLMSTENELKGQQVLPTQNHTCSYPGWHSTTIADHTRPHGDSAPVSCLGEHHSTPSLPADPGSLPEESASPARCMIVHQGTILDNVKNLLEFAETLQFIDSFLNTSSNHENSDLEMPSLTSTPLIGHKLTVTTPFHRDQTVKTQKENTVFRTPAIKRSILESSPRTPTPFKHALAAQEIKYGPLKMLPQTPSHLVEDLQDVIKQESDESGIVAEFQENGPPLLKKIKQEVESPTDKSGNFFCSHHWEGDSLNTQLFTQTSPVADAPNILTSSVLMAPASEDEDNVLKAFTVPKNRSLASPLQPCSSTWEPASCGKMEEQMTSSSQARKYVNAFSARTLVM
Procedure, shortened: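 Fluorescence signals from capillary electrophoresis of RT-PCR-amplified reporter cDNA give the read-out. Cells: HepG2 transfected with multiple cis-regulated reporter units. Exposure lasts 24 hours; DMSO defines baseline for gain or loss of signal.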

[4] = target: Nuclear respiratory factor 1 (Homo sapiens) (UniProt Q16656); assay: ATG_NRF1_CIS: Attagene CIS-FACTORIAL HepG2 Assay for human Nuclear Respiratory Factor 1 (NRF1) Orphan Gene (AID 2282987); details: HepG2 NRF1 cis-element reporter, Attagene multiplex; actives raise or lower the signal
Sequence of Nuclear respiratory factor 1 (Homo sapiens) (Q16656 whole entry, looked up): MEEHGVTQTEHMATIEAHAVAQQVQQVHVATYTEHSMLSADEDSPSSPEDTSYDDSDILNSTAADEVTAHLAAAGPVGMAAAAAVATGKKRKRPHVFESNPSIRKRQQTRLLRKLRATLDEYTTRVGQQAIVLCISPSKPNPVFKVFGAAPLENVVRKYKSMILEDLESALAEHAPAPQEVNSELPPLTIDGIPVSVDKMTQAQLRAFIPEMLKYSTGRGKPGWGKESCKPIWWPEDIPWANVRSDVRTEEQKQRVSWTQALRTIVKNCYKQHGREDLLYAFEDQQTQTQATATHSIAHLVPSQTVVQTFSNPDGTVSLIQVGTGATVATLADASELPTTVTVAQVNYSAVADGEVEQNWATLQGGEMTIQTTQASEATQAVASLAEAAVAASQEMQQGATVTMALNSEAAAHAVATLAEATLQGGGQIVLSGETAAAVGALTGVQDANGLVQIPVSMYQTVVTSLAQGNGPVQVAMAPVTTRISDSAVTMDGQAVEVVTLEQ
Procedure, shortened: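 Transcriptional reporter readout, one component of a 52-endpoint multiplexed HepG2 panel. Exposure 24 h; mRNA detected via RT-PCR and fluorescent capillary electrophoresis; fitting in both directions against DMSO.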

[5] = ATG_NFI_CIS: Attagene CIS-FACTORIAL HepG2 Assay for human Nuclear Factor I (NFI) (AID 2282989); details: HepG2 cis-regulatory reporter, NFI response element transcription; actives raise or lower the signal
Procedure, shortened: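 Endogenous TF activity in HepG2 cells transiently transfected with cis-element-driven multiplexed reporter units, read 24 h after dosing. Reporter mRNA quantified by RT-PCR, 6-FAM labelling, HpaI digestion and capillary electrophoresis; bidirectional fit versus DMSO.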

[6] = target: Myc proto-oncogene protein (Homo sapiens) (UniProt P01106); assay: ATG_Myc_CIS: Attagene CIS-FACTORIAL HepG2 Assay for human Myelocytomatosis (Myc) Proto-Oncogene Transcription Factor (AID 2282990); details: HepG2, Attagene cis-reporter transcription factor activity; actives raise or lower the signal
Sequence of Myc proto-oncogene protein (Homo sapiens) (P01106 whole entry, looked up): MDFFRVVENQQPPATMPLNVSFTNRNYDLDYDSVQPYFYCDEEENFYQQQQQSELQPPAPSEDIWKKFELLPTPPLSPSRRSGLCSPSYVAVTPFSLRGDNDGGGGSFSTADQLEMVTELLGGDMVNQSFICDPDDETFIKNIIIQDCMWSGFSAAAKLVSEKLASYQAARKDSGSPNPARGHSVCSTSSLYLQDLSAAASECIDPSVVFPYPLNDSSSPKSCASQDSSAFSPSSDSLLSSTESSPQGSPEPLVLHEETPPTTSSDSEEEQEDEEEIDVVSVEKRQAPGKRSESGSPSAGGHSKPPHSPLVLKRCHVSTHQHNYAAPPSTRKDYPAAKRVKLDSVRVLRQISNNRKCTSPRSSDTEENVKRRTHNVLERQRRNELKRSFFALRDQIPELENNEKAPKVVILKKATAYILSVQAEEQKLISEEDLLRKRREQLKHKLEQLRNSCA
Procedure, shortened: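 DMSO-normalised, bidirectionally fitted reporter mRNA signal. HepG2 cells transfected with cis reporter constructs, treated 24 h; transcripts detected by RT-PCR, 6-FAM primer extension and CE.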

[7] = ATG_NF_kB_CIS: Attagene CIS-FACTORIAL HepG2 Assay for human Nuclear Factor Kappa B (NF-kB) (AID 2282991); details: HepG2 Attagene cis-factorial NF-kB reporter mRNA; actives raise or lower the signal
Procedure, shortened: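 HepG2, transient multi-reporter transfection, cis promoter elements (endogenous TFs). 24 h exposure. Total RNA → RT → PCR → 6-FAM label → HpaI → CE. Gain/loss vs DMSO.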

[8] = ATG_NRF2_ARE_CIS: Attagene CIS-FACTORIAL HepG2 Assay for human Nuclear Factor Erythroid 2 Related Factor 2 (NFR2) response to Antioxidant Response Elements (ARE) (AID 2282992); details: HepG2 Attagene ARE/NRF2 reporter, transcription factor activity; actives raise or lower the signal;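 for AC50: reporter mRNA level measured by RT-PCR and capillary electrophoresis fluorescence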
Procedure, shortened: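 Readout: reporter mRNA quantified by RT-PCR plus FAM-labelled primer extension, HpaI digestion and capillary electrophoresis, 24 h after dosing transfected HepG2 cells. Gain or loss of signal is fitted bidirectionally against DMSO baseline.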

[9] = ATG_Oct_MLP_CIS: Attagene CIS-FACTORIAL HepG2 Assay for human Octamer-Binding Transcription Factor (Oct) (AID 2282993); details: HepG2 Attagene cis-factorial Oct reporter, mRNA; actives raise or lower the signal
Procedure, shortened: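 HepG2 cells transiently transfected with cis-element-driven reporter transcription units (endogenous TF activity); 24 h compound exposure. Reporter mRNA quantified by RT-PCR, 6-FAM labelling, HpaI digestion and capillary electrophoresis; bidirectional fit versus DMSO baseline.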

[10] = target: Cellular tumor antigen p53 (Homo sapiens) (UniProt P04637); assay: ATG_p53_CIS: Attagene CIS-FACTORIAL HepG2 Assay for human p53 Transcription Factor (AID 2282994); details: HepG2 p53 cis-element reporter, Attagene mRNA; actives raise or lower the signal
Sequence of Cellular tumor antigen p53 (Homo sapiens) (P04637 whole entry, looked up): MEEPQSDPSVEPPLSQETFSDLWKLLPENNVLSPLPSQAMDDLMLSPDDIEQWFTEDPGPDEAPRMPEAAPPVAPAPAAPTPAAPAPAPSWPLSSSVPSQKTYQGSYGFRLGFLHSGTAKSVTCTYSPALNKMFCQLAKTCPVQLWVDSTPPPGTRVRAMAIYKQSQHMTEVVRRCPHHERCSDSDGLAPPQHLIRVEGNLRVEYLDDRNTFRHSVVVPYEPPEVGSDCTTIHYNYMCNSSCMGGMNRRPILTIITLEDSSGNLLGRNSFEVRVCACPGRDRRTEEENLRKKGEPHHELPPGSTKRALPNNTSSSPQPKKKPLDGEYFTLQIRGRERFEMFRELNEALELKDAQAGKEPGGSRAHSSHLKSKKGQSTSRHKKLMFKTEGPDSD
Procedure, shortened: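 Read-out: reporter mRNA by RT-PCR plus capillary electrophoresis with fluorescence detection. Human HepG2 liver cells carried transfected multi-reporter cis-element constructs, dosed 24 h. Gain or loss of signal fitted bidirectionally against DMSO control.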

[11] = target: human Peroxisome Proliferator-activated Receptor alpha (PPARa), PPARA (gene 5465) (UniProt Q07869); assay: ATG_PPARa_TRANS: Attagene TRANS-FACTORIAL HepG2 Assay for human Peroxisome Proliferator-activated Receptor alpha (PPARa) (AID 2283001; active = hit-call score of the fitted dose curve at least 0.9, where 1 is the maximum)
Sequence of human Peroxisome Proliferator-activated Receptor alpha (PPARa), PPARA (gene 5465) (Q07869 whole entry, looked up): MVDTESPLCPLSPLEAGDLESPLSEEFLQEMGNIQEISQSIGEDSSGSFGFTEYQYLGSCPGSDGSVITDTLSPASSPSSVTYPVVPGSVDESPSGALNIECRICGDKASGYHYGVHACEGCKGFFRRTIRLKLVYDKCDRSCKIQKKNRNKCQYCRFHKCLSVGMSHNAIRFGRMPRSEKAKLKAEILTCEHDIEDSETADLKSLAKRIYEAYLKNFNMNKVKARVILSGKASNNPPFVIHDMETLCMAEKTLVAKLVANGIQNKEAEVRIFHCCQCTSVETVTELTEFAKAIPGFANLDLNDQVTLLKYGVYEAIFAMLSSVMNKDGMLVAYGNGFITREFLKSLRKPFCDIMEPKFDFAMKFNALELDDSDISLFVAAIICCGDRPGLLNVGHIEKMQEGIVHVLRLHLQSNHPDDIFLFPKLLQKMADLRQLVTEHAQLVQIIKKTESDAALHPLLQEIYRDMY
Procedure, shortened: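 Cells (HepG2) are transfected with multiple reporter transcription units, exposed to chemical for 24 h, then total RNA is reverse-transcribed and amplified. Labelled products are quantified by capillary electrophoresis; induction is referenced to DMSO.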

[12] = ATG_M_32_TRANS: Attagene TRANS-FACTORIAL HepG2 Assay for M32 Transcription Factor (Internal Marker) (AID 2282984; active = hit-call score of the fitted dose curve at least 0.9, where 1 is the maximum;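 note: transcript level of a background control reporter unit measured by RT-PCR and capillary electrophoresis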); details: HepG2 Attagene TRANS M32 internal marker reporter
Procedure, shortened: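 After 24 h dosing of transfected HepG2 cells, total RNA was reverse-transcribed, reporter sequences PCR-amplified, 6-FAM labelled by primer extension and HpaI-digested before capillary electrophoresis. Signal increase over DMSO was fitted.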

[13] = target: Nuclear receptor subfamily 4 group A member 2 (Homo sapiens) (UniProt P43354); assay: ATG_NURR1_TRANS: Attagene TRANS-FACTORIAL HepG2 Assay for human Nuclear Receptor Related Protein 1 (NURR1) (AID 2282985; active = hit-call score of the fitted dose curve at least 0.9, where 1 is the maximum); details: HepG2 Attagene TRANS reporter, mRNA readout
Sequence of Nuclear receptor subfamily 4 group A member 2 (Homo sapiens) (P43354 whole entry, looked up, the tested form may be a part): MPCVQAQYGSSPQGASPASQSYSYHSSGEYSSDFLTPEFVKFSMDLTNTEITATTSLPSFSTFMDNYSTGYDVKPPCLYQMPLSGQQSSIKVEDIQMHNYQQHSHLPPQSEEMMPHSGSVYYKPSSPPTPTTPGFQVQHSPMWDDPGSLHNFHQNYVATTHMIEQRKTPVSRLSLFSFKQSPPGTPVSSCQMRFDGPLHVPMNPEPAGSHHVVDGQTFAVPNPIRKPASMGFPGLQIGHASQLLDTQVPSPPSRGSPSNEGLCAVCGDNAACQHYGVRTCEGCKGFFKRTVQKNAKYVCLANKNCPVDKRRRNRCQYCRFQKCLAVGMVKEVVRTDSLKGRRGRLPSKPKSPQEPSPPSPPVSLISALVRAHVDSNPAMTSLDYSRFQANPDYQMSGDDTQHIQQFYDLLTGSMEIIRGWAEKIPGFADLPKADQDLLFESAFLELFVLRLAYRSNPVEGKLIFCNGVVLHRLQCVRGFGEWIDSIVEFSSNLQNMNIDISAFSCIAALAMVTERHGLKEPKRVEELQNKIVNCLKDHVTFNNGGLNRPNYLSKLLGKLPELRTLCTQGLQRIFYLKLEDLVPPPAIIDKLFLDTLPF
Procedure, shortened: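 Chimeric NR-Gal4 fusion activity measured in HepG2 after 24 h treatment. Reporter transcripts detected by RT-PCR and capillary electrophoresis fluorescence; positive-direction curve fitting against DMSO.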

[14] = target: Oxysterols receptor LXR-beta (Homo sapiens) (UniProt P55055); assay: ATG_LXRb_TRANS: Attagene TRANS-FACTORIAL HepG2 Assay for human Liver X Receptor beta (LXRb) (AID 2282981; active = hit-call score of the fitted dose curve at least 0.9, where 1 is the maximum); details: HepG2 Attagene TRANS GAL4-LXRb reporter, mRNA
Sequence of Oxysterols receptor LXR-beta (Homo sapiens) (P55055 whole entry, looked up, the tested form may be a part): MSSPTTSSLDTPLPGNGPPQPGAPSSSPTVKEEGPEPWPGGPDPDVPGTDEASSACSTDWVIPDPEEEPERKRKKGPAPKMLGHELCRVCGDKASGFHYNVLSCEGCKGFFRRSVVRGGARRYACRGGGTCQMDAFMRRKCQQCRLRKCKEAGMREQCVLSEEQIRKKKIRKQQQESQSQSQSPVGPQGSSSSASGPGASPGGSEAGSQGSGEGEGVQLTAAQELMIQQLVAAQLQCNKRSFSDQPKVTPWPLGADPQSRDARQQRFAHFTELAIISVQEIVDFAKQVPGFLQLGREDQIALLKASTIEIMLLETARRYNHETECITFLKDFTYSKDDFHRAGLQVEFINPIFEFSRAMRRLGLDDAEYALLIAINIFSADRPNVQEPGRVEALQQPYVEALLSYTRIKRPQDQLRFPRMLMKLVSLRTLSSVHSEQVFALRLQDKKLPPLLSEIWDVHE
Procedure, shortened: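 Measures induction of a Gal4-driven reporter transcript in HepG2 cells expressing an exogenous LXRb-Gal4 fusion. Cells are exposed to compound for 24 h before RNA isolation and RT-PCR with capillary electrophoresis detection.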

[15] = target: Hepatocyte nuclear factor 4-alpha (Homo sapiens) (UniProt P41235); assay: ATG_HNF4a_TRANS: Attagene TRANS-FACTORIAL HepG2 Assay for human Hepatocyte Nuclear Factor 4 alpha (HNF4a) (AID 2282982; active = hit-call score of the fitted dose curve at least 0.9, where 1 is the maximum); details: HepG2 HNF4a transactivation reporter, mRNA readout
Sequence of Hepatocyte nuclear factor 4-alpha (Homo sapiens) (P41235 whole entry, looked up, the tested form may be a part): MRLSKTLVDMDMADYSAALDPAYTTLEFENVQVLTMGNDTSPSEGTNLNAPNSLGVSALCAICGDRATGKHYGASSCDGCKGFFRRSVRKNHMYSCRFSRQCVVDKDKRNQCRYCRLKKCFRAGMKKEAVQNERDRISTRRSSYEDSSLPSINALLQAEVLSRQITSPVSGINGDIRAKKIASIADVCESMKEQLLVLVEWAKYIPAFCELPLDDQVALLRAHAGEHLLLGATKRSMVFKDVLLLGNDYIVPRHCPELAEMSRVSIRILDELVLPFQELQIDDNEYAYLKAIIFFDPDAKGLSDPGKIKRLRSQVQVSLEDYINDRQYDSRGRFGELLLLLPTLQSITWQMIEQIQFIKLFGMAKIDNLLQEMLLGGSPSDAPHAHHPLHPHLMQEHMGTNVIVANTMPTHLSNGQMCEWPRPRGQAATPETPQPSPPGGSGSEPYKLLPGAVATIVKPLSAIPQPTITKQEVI
Procedure, shortened: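 In this trans-factorial format, a chimeric HNF4a-GAL4 fusion drives a GAL4-UAS reporter in transfected HepG2 liver cells. After 24 h treatment, reporter mRNA induction is measured by RT-PCR with capillary electrophoresis, relative to DMSO.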

SMILES	outcome [1]	outcome [2]	outcome [3]	outcome [4]	AC50 [5]	outcome [6]	outcome [7]	AC50 [8]	outcome [9]	outcome [10]	outcome [11]	outcome [12]	outcome [5]	AC50 [10]	outcome [13]	outcome [8]	outcome [14]	outcome [15]
C[C@]12CC[C@@H]3c4ccc(O)cc4CC[C@H]3[C@@H]1CC[C@@H]2OC(=O)CCC1CCCC1	inactive	inactive	inactive	inactive	100 µM (active)	inactive	inactive	21.5 µM (active)	inactive	inactive	inactive							
CCCCCCc1ccc(N)cc1	inactive	inactive	inactive	inactive		inactive	inactive	2.51 µM (active)	inactive		inactive	inactive	inactive	6.32 µM (active)				
CCOC(C)=O	inactive		inactive	inactive		inactive	inactive		inactive	inactive	inactive	inactive	inactive		inactive	inactive		
CC1CCC(CO)CC1 (stereo unspecified)		inactive	inactive	inactive		inactive			inactive		inactive	inactive	inactive		inactive		inactive	inactive
